Laboratory results taken from PubChem BioAssay (NCI).
This is part of a sample that, as a whole, favours compounds with a hit. Of some 83,000 tested, about 20% had one in any assay.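 Plates (96-well) were seeded with cells, treated with compound at one concentration, and incubated for 48 hours before percent growth was determined.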 A number with no mark means an inactive call. Activity calls are given as the source filed them.

Test system: MDA-MB-435 melanoma
Experiment: NCI-60 one-dose screen, 48 h (100 = growth as untreated, 0 = no growth, -100 = all killed)
Settings: 10 µM unless noted
Description: Growth inhibition of the MDA-MB-435 human Melanoma tumor cell line is measured as a screen for anti-cancer activity. Cells are grown in 96 well plates and exposed to the test compound for 48 hours. Compounds are tested at a single concentration, which is 10^-5 M for most compounds. The reported endpoint is percent growth (GI% or GIPRCNT), where numbers from 0 - 100% represent growth inhibition, and numbers from -100% - 0 represent cell death. For example, a value of 40 represents 60% growth inhibition. A value of 0 means no net growth occurred over the course of the experiment. A value of -40 indicates 40% of cells at the beginning of the experiment died by the end of the experiment. A value of -100 means all cells are dead at the end of the experiment.
NCI-60 Human Tumor Cell Lines Screen was performed using the standard one-dose NCI protocol, which is described in more detail at https://dtp.cancer.gov/discovery_development/nci-60/default.htm.
Compounds with GIPRCNT values below 10 were considered active. Activity score was based on GIPRCNT using the following formula: […]
Score is 0 for GIPRCNT values of 100 or above, 50 for GIPRCNT values of 0, and 100 for GIPRCNT values of -100.

SMILES | growth
COc1ccc2[nH]c3nc4cnccc4cc3c2c1 | 109%
Cc1cccc(C)c1Nc1nnc(-c2ccc(F)cc2)o1 | 103%
C#CCN1C(=O)c2ccccc2N(CC#C)C12CCN(Cc1cn(CC(=O)Nc3ccccc3C(N)=O)nn1)CC2 | 91.9%
COc1ccc(NC(=O)c2sc3nc(C)c(C(C)=O)cc3c2N)cc1 | 93.2%
OCCNc1nc(NCCO)nc(Nc2ccc(C3=NN(c4cc(Cl)cc(Cl)c4)C(c4ccc(C(F)(F)F)cc4)C3)cc2)n1 (stereo not given) | 42.1%
COc1cc(C(=O)N2CCN(c3ccccc3OC)CC2)c(NC(=O)c2cnccn2)cc1OCc1ccccc1 | 95.1%
COc1ccc(C2CC(c3ccc(OC)cc3O)=NN2c2ccc(S(N)(=O)=O)cc2)cc1 (stereo not given) | 36.8%
CCCCc1n(Cc2ccc3ccccc3n2)cc[n+]1Cc1ccc2ccccc2c1 | 1.33% (active)
O=C(NC[C@H](O)CN1CCc2ccccc2C1)c1cc(NC2COC2)ncn1 | 95.1%
O=C(CN1N=C(c2ccc(F)cc2)CCC1=O)Nc1nccs1 | 102%
CCOC(=O)C1=C(C)n2nc(CC#N)c(C#N)c2NC1c1ccc(CC)cc1 (stereo not given) | 98.5%
CCOC(=O)CC[C@H](NC(=O)c1ccc(NC)c2ccccc12)C(=O)OCC | 105%
COc1cc(C2=NN(c3ccccc3)C(c3cccc(Nc4ccnc5cc(C(F)(F)F)ccc45)c3)C2)cc(OC)c1OC (stereo not given) | 104%
Cc1cccc2nc3c(n12)C(=O)C(=O)c1ccccc1-3 | -86% (active)
C#C[C@@]1(O)[C@@H](CO)O[C@@H](n2cc(F)c3c(N)ncnc32)[C@@H]1O | 1.49% (active)
CCC[S@](=O)c1ccc2nc(NC(=O)OC)[nH]c2c1 | 101%
COc1cc2nc3c(=O)n(-c4ccc(C#N)cc4)cnn3c(=O)c2cc1OC | 98.5%
CCC1S/C(=N\N=C(/C)c2ccc[nH]2)N(c2ccccc2)C1=O (stereo not given) | 104%
N#CC1(C#N)C2=C(CCCC2)NC(c2c(F)cccc2Cl)C1(C#N)C#N (stereo not given) | 18%
COc1ccc(-c2cc(-c3nnc(SCC(=O)Nc4ccc(C(C)=O)cc4)o3)c3ccccc3n2)cc1 | 11.5%

SMILES | growth
C=C1C(=O)O[C@H]2[C@H]1CC/C(COC(=O)c1cn(C)c3ccccc13)=C\CC[C@@]1(C)O[C@@H]21 | -51.2% (active)
COc1ccc(/C=C/C(=O)c2ccc(NC(=O)CSc3nnc(-c4ccc(OC)c(OC)c4)n3-c3ccccc3)cc2)cc1 | 45.3%
Cc1ccc(CS/C(=C\c2ccc([N+](=O)[O-])cc2)C(=O)c2ccc(F)cc2)cc1 | 33.5%
NC(=O)c1ccc2nc3c(n2c1)C(=O)C(=O)c1ccccc1-3 | -91.4% (active)
c1ccc(-c2n(Cc3ccc4ccccc4n3)cc[n+]2Cc2ccc3ccccc3c2)cc1 | 2.12% (active)
CNS(=O)(=O)c1cccc(-c2ccc3c4c(n(C)c(=O)c3c2)-c2ccccc2C4=O)c1 | 74.5%
C=C1C(=O)O[C@H]2[C@H]1CC/C(COC(=O)c1c[nH]c3ccccc13)=C\CC[C@@]1(C)O[C@@H]21 | -82.9% (active)
O=C1Nc2ccc(Br)cc2/C1=N\N=C/c1cn(Cc2ccccc2)c2ccccc12 | 105%
COc1ccc2c(c1)/C(=C1\S/C(=N/c3nnc(C)s3)NC1=O)C(=O)N2Cc1ccc(Cl)cc1 | 52.8%
CCCCN(CCCC)CC(CN(CC)CC)OC(=O)Nc1ccccc1 (stereo not given) | 102%
N#Cc1ccc(N2Cc3cc(Cl)ccc3OC3=C2C(=O)N(Cc2ccccc2)C3=O)cc1 | -42.5% (active)
C=C(C)[C@@H]1CC[C@]2(C(=O)n3ccnc3)CC[C@]3(C)[C@H](CC[C@@H]4[C@@]5(C)CCCNC(C)(C)[C@@H]5CC[C@]43C)[C@@H]12 | -34.4% (active)
c1ccc(-c2n(Cc3ccc4ccccc4n3)cc[n+]2Cc2ccc3ccccc3n2)cc1 | 15.4%
Cc1cc(C)c2nc(Nc3nc(C)c(C)c(=O)[nH]3)nc(C)c2c1 | 15.7%
COc1ccc2c(c1)Oc1nc(N)c(C#N)c(N)c1C2Sc1ccc(O)cc1 (stereo not given) | 99.5%
CCCn1c2cc(OCc3cn(-c4ccc(Br)cc4)nn3)ccc2c2ccnc(C)c21 | 85.4%
C=C(C)[C@@H]1CC[C@]2(C(=O)NCCCO)CC[C@]3(C)[C@H](CC[C@@H]4[C@@]5(C)CCCNC(C)(C)[C@@H]5CC[C@]43C)[C@@H]12 | 69.9%
O=C(Nc1nc(-c2ccccc2Cl)cs1)c1cc(-c2ccc(Br)cc2)nc2ccccc12 | 64.5%
COc1ccc2nc(-c3ccc(Cl)cc3)cc(-c3nnc(SCC(=O)Nc4ccc(/C(C)=N\O)cc4)o3)c2c1 | 16.4%
Nc1ccc(C2=NN(C(=O)c3cc(-c4ccc(Cl)cc4)nc4ccccc34)C(c3ccccc3)C2)cc1 (stereo not given) | -24.3% (active)
